The results in this text go back to PubChem BioAssay (NCI).

About 83,000 compounds went through this panel and 20% of them were active in at least one assay; those are over-represented in the sample as a whole.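 Each cell line was grown in a 96-well plate and treated with one concentration of compound for 48 hours. Values below 10 were considered active.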 Values without a mark were called inactive. The source made the active and inactive calls.

Some test systems named below: DU-145 prostate; MALME-3M melanoma; MDA-MB-231 breast; SF-268 CNS; SF-295 CNS; SF-539 CNS; M14 melanoma; HCT-15 colon; HT29 colon; SNB-75 CNS; SNB-19 CNS; U251 CNS; PC-3 prostate; SK-MEL-5 melanoma; UACC-62 melanoma; LOX IMVI melanoma; SK-MEL-28 melanoma; K-562 leukemia; RXF 393 renal.
What all share (assay): NCI-60 one-dose screen, 48 h (100 = growth as untreated, 0 = no growth, -100 = all killed)
What all share (settings): 10 µM unless noted

Regarding `CC(=O)OCCC/C(=C\c1ccc2ccccc2c1)[N+](=O)[O-]`, the growth with DU-145 prostate was -93.6% (active); in the assay with MALME-3M melanoma, -53.5% (active); with MDA-MB-231 breast it was -58.8% (active); in the assay on SF-268 CNS it was -74.2% (active); in the assay on SF-295 CNS, 18%; in the assay on SF-539 CNS it was -99% (active). For the same compound, the growth in the assay on M14 melanoma was -70.9% (active); with HCT-15 colon it was -69.4% (active); in the assay with HT29 colon, -29.8% (active); in the assay with SNB-75 CNS, -88.9% (active); in the assay on SNB-19 CNS, -39.5% (active); in the assay on U251 CNS, -90.7% (active). Moreover, the growth is -96.8% (active) in the assay with PC-3 prostate, -94% (active) with SK-MEL-5 melanoma, -75.5% (active) with UACC-62 melanoma and -83.3% (active) in the assay with LOX IMVI melanoma.

In the case of `CCCC(=O)OCC1OC(n2cnc3c(=S)nc[nH]c32)C(OC(=O)CCC)C1OC(=O)CCC` (stereo not drawn), the growth in the assay with DU-145 prostate was 42.1%; in the assay with MALME-3M melanoma it was 51.8%; in the assay on MDA-MB-231 breast, 45.2%; with SF-268 CNS, 52.5%; with SF-295 CNS it was 36.8%; in the assay on SF-539 CNS, 22.1%. In addition, the growth with M14 melanoma is 13%; in the assay on HCT-15 colon it was 56.4%; in the assay with HT29 colon, 35.9%; in the assay with SNB-75 CNS, 52.9%; with SNB-19 CNS it was 74.4%; in the assay with U251 CNS, 87.6%. In addition, the growth was 59.7% in the assay on PC-3 prostate; 38.6% in the assay on SK-MEL-5 melanoma; 13.7% with UACC-62 melanoma; 11.7% with LOX IMVI melanoma; 98.2% with SK-MEL-28 melanoma.

Consider `O=C1/C(=C\c2cccc(OCCCCCOc3ccc(Cl)cc3)c2)N=C2SCCCN12`, for which the growth is 84% in the assay on DU-145 prostate; 41.7% with K-562 leukemia; 54.2% with MDA-MB-231 breast; 71.2% in the assay on RXF 393 renal; 81.3% in the assay on SF-268 CNS; 43% with SF-295 CNS. Moreover, the growth in the assay on SF-539 CNS was 77.4%; in the assay on M14 melanoma it was 44.5%; in the assay on HCT-15 colon, 57.7%; in the assay on SNB-75 CNS it was 71.3%; with SNB-19 CNS, 75%; in the assay on U251 CNS, 74.1%. Besides, the growth was 28.8% in the assay on PC-3 prostate, 56.6% in the assay on UACC-62 melanoma and 67.1% with LOX IMVI melanoma.

As to `C=C1C(=O)O[C@H]2[C@H]1CC/C(C=Nc1c(N)cc(C(F)(F)F)cc1C(F)(F)F)=C\CC[C@@]1(C)O[C@@H]21`, the growth in the assay on DU-145 prostate was 5.82% (active); in the assay with K-562 leukemia, -4.88% (active); in the assay with MDA-MB-231 breast it was -49.5% (active); in the assay with RXF 393 renal, -81.6% (active); with SF-268 CNS, 1.5% (active); with SF-295 CNS, 49.7%. Moreover, the growth is -84.5% (active) in the assay with SF-539 CNS; -61.2% (active) in the assay with M14 melanoma; -31.1% (active) with HCT-15 colon; -15.2% (active) with HT29 colon; 48.6% in the assay on SNB-75 CNS; 36.8% with SNB-19 CNS. Also, the growth is 8.57% (active) in the assay with U251 CNS; -12.8% (active) in the assay with PC-3 prostate; -43.6% (active) in the assay with SK-MEL-5 melanoma; -57.1% (active) in the assay with UACC-62 melanoma; -87.5% (active) in the assay with LOX IMVI melanoma; -17.2% (active) in the assay with SK-MEL-28 melanoma.

With `COc1cnc2c(c1)C(=O)c1c-2n(CCCN2CCOCC2)c(=O)c2cc(Cl)ccc12`, the growth in the assay with DU-145 prostate is 17.8%; in the assay on K-562 leukemia it was 27.5%; with MDA-MB-231 breast, 64.1%; with RXF 393 renal, 1.67% (active); with SF-268 CNS, 29.1%; in the assay with SF-295 CNS, 8.59% (active). Further, the growth in the assay on SF-539 CNS was 6.36% (active); in the assay with M14 melanoma it was 11.9%; in the assay on HCT-15 colon, 43.9%; with HT29 colon it was 8.04% (active); in the assay on SNB-75 CNS, 45.9%; with U251 CNS it was 8.25% (active). The growth is 32% with PC-3 prostate; -9.63% (active) with SK-MEL-5 melanoma; 4.37% (active) in the assay with UACC-62 melanoma; -36.6% (active) in the assay with LOX IMVI melanoma; 66.4% with SK-MEL-28 melanoma.

For `O=CC(OC(=O)c1ccccc1)C(OC(=O)c1ccccc1)C(COC(c1ccccc1)(c1ccccc1)c1ccccc1)OC(=O)c1ccccc1` (stereo not drawn), the growth with DU-145 prostate was 86%; in the assay on MALME-3M melanoma, 67.9%; with MDA-MB-231 breast, 48.4%; in the assay on SF-268 CNS, 38.5%; in the assay on SF-295 CNS it was 93.5%; in the assay on SF-539 CNS, 76.5%. In addition, the growth in the assay with M14 melanoma is 53.4%; in the assay with HCT-15 colon, 48.8%; with HT29 colon, 52.6%; in the assay on SNB-75 CNS, 94%; with SNB-19 CNS it was 78.8%; with U251 CNS it was 19%. Besides, the growth is 3.19% (active) with PC-3 prostate; 70.3% in the assay on SK-MEL-5 melanoma; 63.4% in the assay with UACC-62 melanoma; 13.8% in the assay with LOX IMVI melanoma; 0.343% (active) with SK-MEL-28 melanoma.

Regarding `O=C(NO)c1ccc(Cn2c(=O)n(CCc3ccccc3)c(=O)c3ccccc32)cc1`, the growth with DU-145 prostate is 30.5%; in the assay with K-562 leukemia, 35.4%; in the assay on MDA-MB-231 breast, 39%; with RXF 393 renal, 15.8%; in the assay on SF-268 CNS, 46.4%; in the assay on SF-295 CNS, 22.1%. Besides, the growth in the assay with SF-539 CNS is 12.1%; in the assay with M14 melanoma, 22.2%; in the assay with HCT-15 colon, 28.6%; in the assay on HT29 colon, 42.3%; in the assay on SNB-75 CNS, 54.3%; with U251 CNS, 23.8%. Further, the growth with PC-3 prostate is 20.3%; in the assay on SK-MEL-5 melanoma, 34.8%; with UACC-62 melanoma, 3.79% (active); in the assay on LOX IMVI melanoma, 12.9%; in the assay on SK-MEL-28 melanoma, 13.4%.

For the compound `CC(=Nc1ccccc1)C1=C(O)C(Cc2ccccc2)NC1=O` (stereo not drawn), the growth was -31.5% (active) in the assay with DU-145 prostate; 58.6% in the assay on MALME-3M melanoma; -1.28% (active) with MDA-MB-231 breast; 14.1% in the assay on SF-268 CNS; -19.1% (active) in the assay with SF-295 CNS; -33.8% (active) with SF-539 CNS. Further, the growth with M14 melanoma was -16.6% (active); with HCT-15 colon, 5.57% (active); in the assay on HT29 colon, -0.116% (active); in the assay on SNB-75 CNS it was 19.1%; in the assay on SNB-19 CNS, 16.4%; in the assay with U251 CNS, 15.5%. The growth in the assay with PC-3 prostate is 5.74% (active); with SK-MEL-5 melanoma, -43.3% (active); in the assay with UACC-62 melanoma it was 24.6%; with LOX IMVI melanoma, 18.5%; in the assay on SK-MEL-28 melanoma it was 37.8%.

For `Oc1ccc(/C=N/Nc2nnc(N/N=C/c3ccc(O)cc3O)c3ccccc23)c(O)c1`, the growth with DU-145 prostate was -24.3% (active); in the assay with MALME-3M melanoma, -5.87% (active); in the assay with MDA-MB-231 breast, -13.6% (active); in the assay on SF-268 CNS, -5.14% (active); with SF-295 CNS, -38.1% (active); in the assay with SF-539 CNS it was -42.1% (active). Besides, the growth in the assay with M14 melanoma was -52.7% (active); with HCT-15 colon it was 7.14% (active); in the assay with HT29 colon, -35.3% (active); in the assay on SNB-75 CNS it was -46.9% (active); in the assay on SNB-19 CNS it was -1.04% (active); in the assay with U251 CNS it was -25% (active). Moreover, the growth in the assay on PC-3 prostate is -50.8% (active); with SK-MEL-5 melanoma it was -17.7% (active); in the assay with UACC-62 melanoma it was -94.8% (active); in the assay on LOX IMVI melanoma, -51.4% (active); in the assay with SK-MEL-28 melanoma, -43.3% (active).

As for `CCc1ccc(C2=C(O)C(=O)C(c3ccc(CC)cc3)=C(O)C2=O)cc1`, the growth in the assay on DU-145 prostate was 13.8%; with MALME-3M melanoma it was -15.1% (active); in the assay on MDA-MB-231 breast it was -0.828% (active); with SF-268 CNS, 0.61% (active); in the assay on SF-295 CNS it was -27.2% (active); in the assay on SF-539 CNS, -71.8% (active). For the same compound, the growth in the assay with M14 melanoma is 4.98% (active); with HCT-15 colon, 6.42% (active); with HT29 colon it was 0.54% (active); in the assay with SNB-75 CNS, -16.9% (active); in the assay on SNB-19 CNS, 8.83% (active); in the assay with U251 CNS it was 1.63% (active). The growth is 6.64% (active) with PC-3 prostate; -58.7% (active) in the assay with SK-MEL-5 melanoma; -44.1% (active) in the assay on UACC-62 melanoma; 4.72% (active) with LOX IMVI melanoma; -19.2% (active) in the assay on SK-MEL-28 melanoma.
